For experiment [1], the system named is XIP peptide (Xip251-270) binding. Nature of the experiment: small-molecule binders of XIP peptide, primary screen, biochemical, small-molecule microarray, fluorescence 635/667 nm, 0.1 µg/mL protein (AID 1182). The settings on record: fluorescent protein binding, 635 nm, higher = more signal, called active from +8 up or from −8 down.
The subject of a further experiment is XIP peptide (Xip251-270). Nature of the experiment: small-molecule binders of XIP peptide, primary screen, biochemical, small-molecule microarray, fluorescence 635/667 nm, 0.5 µg/mL protein (AID 1183). The settings on record: small-molecule microarray binding, fluorescence 635 nm; higher = more signal.
Experiment [2] in a line: Plasmodium falciparum growth inhibition, primary screen, strain 3D7, DAPI fluorescence, 100 nL (AID 1184).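 Further: parasites grown inside human red blood cells in medium with human serum.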 The settings on record: P. falciparum 3D7 growth, 3 d, higher = more signal.
Experiment [3] has as its target Homeobox protein Hox-A13 (Mus musculus) (UniProt Q62424). Kind of experiment: inhibitors of HoxA13-DNA binding, primary screen, biochemical, fluorescence polarization, labeled oligonucleotide (AID 1185). The settings on record: 15 min, higher = more signal, called active from +8 up or from −8 down. For orientation: In fluorescence polarisation assays a small probe gives low polarisation when free and higher when bound to something large.

Experiment [4] is described as follows: inhibitors of hydroxyurea-induced Chk1 phosphorylation, primary screen, imaging, HeLa, phospho-Chk1 antibody, percent positive cells (AID 1186). Particulars: hydroxyurea-induced phospho-Chk1 immunofluorescence imaging, higher = more signal.
The nature of experiment [5]: inhibitors of hydroxyurea-induced Chk1 phosphorylation, primary screen, imaging, HeLa, phospho-Chk1 nuclear intensity (AID 1187). The settings on record: hydroxyurea-induced phospho-Chk1 immunofluorescence imaging, higher = more signal.

Activity calls are given as the source filed them. Unless noted, how the calls were made is not given here.

Homeobox protein Hox-A13 (Mus musculus), sequence (Q62424 whole entry, looked up): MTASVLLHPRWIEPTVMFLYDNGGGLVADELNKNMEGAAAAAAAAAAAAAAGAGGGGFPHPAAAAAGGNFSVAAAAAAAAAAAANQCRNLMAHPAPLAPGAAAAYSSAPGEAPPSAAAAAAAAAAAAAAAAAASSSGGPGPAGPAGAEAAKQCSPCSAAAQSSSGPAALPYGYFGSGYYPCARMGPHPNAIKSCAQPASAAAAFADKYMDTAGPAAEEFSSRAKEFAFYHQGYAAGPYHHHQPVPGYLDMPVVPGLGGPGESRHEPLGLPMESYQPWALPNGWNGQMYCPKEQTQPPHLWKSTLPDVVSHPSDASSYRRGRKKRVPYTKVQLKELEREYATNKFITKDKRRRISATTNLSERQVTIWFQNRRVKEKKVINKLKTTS

As to `C=C(/C(=C/C[C@H](OC(=O)c1ccncc1)c1ccc(OCCO)cc1)c1cc(C(=O)OC)ccc1OC)C(C)C`, the composite z-score in experiment [1] was 0.249 (inactive); in the experiment on XIP peptide (Xip251-270), 0.505. The z-score in experiment [2] was -2.87; in experiment [3], -3.23 (inactive); in experiment [4], -0.962 (inactive); in experiment [5] it was -0.621 (inactive).
As to `CC(=O)NCCCC[C@@H]1NC(=O)[C@H]2C[C@@H](C(=O)O)[C@@H](c3ccc(O)cc3)N2C1=O`, the composite z-score in experiment [1] was 1.01 (inactive); in the experiment with XIP peptide (Xip251-270) it was 0.764. In addition, the z-score is -1.71 in experiment [2], 4.77 (inactive) in experiment [3], 0.402 (inactive) in experiment [4] and 0.207 (inactive) in experiment [5].
Take `CCOC(=O)C[C@H]1[C@H](OC(=O)c2ccc(C(=O)c3ccccc3)cc2)[C@@H](NC(=O)Cc2ccc(OC)cc2)c2cc(OCCCO)ccc2N1C(=O)c1ccc2ccccc2n1`: the composite z-score was 0.845 (inactive) in experiment [1] and 0.172 in the experiment on XIP peptide (Xip251-270). Besides, the z-score in experiment [2] was -0.129; in experiment [3], -1.9 (inactive); in experiment [4], 0.112 (inactive); in experiment [5] it was -0.189 (inactive).
As to `COc1cc(OC)c(C(O)C2C=CC3C(=O)NC(=O)C3N2Nc2ccccn2)cc1Br` (stereo not given), the values for the composite z-score (in experiment [1]; in the experiment with XIP peptide (Xip251-270)) were 0.654 (inactive) and 0.448, respectively. In addition, the z-score in experiment [2] is 0.776; in experiment [3], -1.28 (inactive); in experiment [4], -0.143 (inactive); in experiment [5] it was -0.266 (inactive).
Take `[N-]=[N+]=Nc1ccccc1[C@H]1OC(c2ccc(OCCCO)cc2)=N[C@@]1(Cc1ccccc1)C(=O)N1CCOCC1`: the composite z-score is 2.73 (inactive) in experiment [1] and 0.816 in the experiment with XIP peptide (Xip251-270). Besides, the z-score in experiment [2] is -2.19; in experiment [3], -3.84 (inactive); in experiment [4] it was -0.0747 (inactive); in experiment [5] it was 0.0969 (inactive).
Regarding `Cc1ccc(C2C3C(=O)CC4C(=O)N(c5ccccc5)C(=O)C4C3CN2S(=O)(=O)c2ccc(C)cc2)cc1` (stereo not given), the composite z-score in experiment [1] was 0.053 (inactive); in the experiment with XIP peptide (Xip251-270), 0.785. Further, the z-score in experiment [2] is 0.395; in experiment [3] it was -3.61 (inactive); in experiment [4], 0.951 (inactive); in experiment [5], 1 (inactive).
For the molecule `O=C1NC(=O)C2C1C=CC(C(O)C=Cc1ccc([N+](=O)[O-])cc1)N2Nc1ccc(Cl)cc1Cl` (stereo not given), the composite z-score is 2.22 (inactive) in experiment [1] and 0.692 with XIP peptide (Xip251-270). Also, the z-score in experiment [2] is -0.143; in experiment [3], -5.55 (inactive); in experiment [4], 0.104 (inactive); in experiment [5], -0.171 (inactive).
Regarding `CCOC(=O)C[C@H]1[C@H](OC(=O)c2ccc(C(=O)c3ccccc3)cc2)[C@@H](NC(=O)c2ccccc2)c2cc(OCCCO)ccc2N1C(=O)c1ccccc1`, the composite z-score is -0.492 (inactive) in experiment [1] and 0.59 in the experiment with XIP peptide (Xip251-270). The z-score was -0.263 in experiment [2], -1.19 (inactive) in experiment [3], 0.743 (inactive) in experiment [4] and 0.943 (inactive) in experiment [5].
As for `O=C1O[C@H](c2ccccc2)[C@H](c2ccccc2)N2[C@H]1[C@@H](C(=O)NC[C@H](O)c1ccccc1)[C@]1(C(=O)Nc3ccc(C#CC4=CCCCC4)cc31)[C@H]2c1ccccc1OCCO`, the composite z-score in experiment [1] is -0.0939 (inactive); in the experiment with XIP peptide (Xip251-270) it was 0.203. Also, the z-score in experiment [2] was -0.285; in experiment [3], 1.5 (inactive); in experiment [4], 0.0263 (inactive); in experiment [5] it was -0.294 (inactive).
As to `CC(C)=CCCC(C)=CC(O)C1C=CC2C(=O)N(c3ccccc3)C(=O)C2N1Nc1ccc(C(C)C)cc1` (stereo not given), the composite z-score was 0.365 (inactive) in experiment [1] and 0.305 in the experiment with XIP peptide (Xip251-270). Also, the z-score was -0.25 in experiment [2], -2.82 (inactive) in experiment [3], 0.342 (inactive) in experiment [4] and 0.0288 (inactive) in experiment [5].
With `COC(=O)C(CC#Cc1ccc2c(c1)[C@]1(C(=O)N2)[C@H](c2ccccc2OCCO)N2[C@H](c3ccccc3)[C@H](c3ccccc3)OC(=O)[C@H]2[C@@H]1C(N)=O)C(=O)OC`, the composite z-score was 0.945 (inactive) in experiment [1] and 0.787 in the experiment on XIP peptide (Xip251-270). For the same molecule, the z-score in experiment [2] was -2.24; in experiment [3], -2.21 (inactive); in experiment [4] it was 0.202 (inactive); in experiment [5], 0.555 (inactive).
On to `COC(=O)[C@@]1(Cc2ccccc2)[C@H]2c3cc(C(=O)N(C)C)n(CCc4c[nH]c5ccc(O)cc45)c3C[C@H]2CN1C(=O)c1ccccc1`, for which the composite z-score is 1.44 (inactive) in experiment [1] and 0.818 in the experiment on XIP peptide (Xip251-270). The z-score is -1.59 in experiment [2], -5.16 (inactive) in experiment [3], -0.996 (inactive) in experiment [4] and -0.844 (inactive) in experiment [5].
As for `C=C(CCCC)/C(=C/C[C@H](OC(C)=O)c1ccccc1OCCO)c1cnc2ccccc2c1`, the composite z-score in experiment [1] is 2.68 (inactive); with XIP peptide (Xip251-270) it was 0.657. Moreover, the z-score is -2.52 in experiment [2], -5.13 (inactive) in experiment [3], 0.444 (inactive) in experiment [4] and 0.328 (inactive) in experiment [5].
For the molecule `O=C1C2C=CC(C(O)c3ccc(F)cc3)N(Nc3ccc([N+](=O)[O-])cc3)C2C(=O)N1c1ccccc1` (stereo not given), the composite z-score was 0.224 (inactive) in experiment [1] and 0.942 in the experiment on XIP peptide (Xip251-270). Besides, the z-score in experiment [2] was -0.255; in experiment [3], -4.16 (inactive); in experiment [4], 0.137 (inactive); in experiment [5], 0.653 (inactive).
As to `CCN(CC)c1ccc(N2CC=CC34O[C@@H]5C=CCOC(=O)[C@@H]5[C@H]3C(=O)N(CCCCCCO)[C@@H]4C2=O)cc1` (stereo not given in full), the composite z-score was 1.07 (inactive) in experiment [1] and 0.659 with XIP peptide (Xip251-270). Further, the z-score was -0.897 in experiment [2], -5.54 (inactive) in experiment [3], 0.234 (inactive) in experiment [4] and 0.722 (inactive) in experiment [5].
